“And” between values parts separate entries of the source, which are not always exact repeats. Equal entries are not always repeated. Results filed as inconclusive are left out. A call without a number means that no potency is given here. Where a structure was tested more than once in an assay, its records may differ in their call. The source made the active and inactive calls. The call rests on the fitted dose curve; in most records, active means well fitted cell-killing curve with a large enough effect in the repeat runs; inconclusive means weak or mixed curves, or effect the other way; inactive means no such curve, though single readings can be large or run the other way.
test: qHTS assay to identify small molecule antagonists of the glucocorticoid receptor (GR) signaling pathway - cell viability counter screen (AID 720693); settings: GR-bla HeLa viability, CellTiter-Glo luminescence, 18 h, with 5 nM dexamethasone present; series mostly up to 58.5 µM; viability change, negative = cytotoxic: at the top concentration; further: nearly all actives have a fitted effect of over 55% in size

Q: With `CCSC(=O)N1CCCCCC1` as the molecule, how does the Potency read?
A: inactive

Q: For `CNC(=O)O/N=C(\SC)C(=O)N(C)C`, which Potency is on record?
A: inactive

Q: Which Potency does the source give for `Cl/C=C/Cl` here?
A: inactive

Q: Which Potency does the source give for `COC(C)(C)CCCC(C)C/C=C/C(C)=C/C(=O)OC(C)C` (stereo not given) here?
A: inactive

Q: Which Potency does the source give for `CC(=O)/C=C/c1ccccc1` here?
A: inactive

Q: With `C/C=C/c1ccc2c(c1)OCO2` as the molecule, how does the Potency read?
A: inactive

Q: Which “viability change, negative = cytotoxic” value does the source give for `CNC(=O)O/N=C/C(C)(C)SC` here?
A: -3.47% [at 78.9 µM] (inactive)

Q: With `ClC(Cl)c1ccccc1` as the molecule, how does the Potency read?
A: inactive

Q: With `CN1C(=O)CCS(=O)(=O)C1c1ccc(Cl)cc1` (stereo not given) as the molecule, how does the Potency read?
A: inactive

Q: Which Potency does the source give for `Cc1cc(O)ccc1Cl` here?
A: inactive

Q: Which Potency does the source give for `O=C(O)Cc1ccccc1` here?
A: inactive

Q: Which Potency does the source give for `O=C(O)CCCc1ccc(N(CCCl)CCCl)cc1` here?
A: inactive

Q: For `Cc1ccccc1N`, which Potency is on record?
A: inactive

Q: For `CNC(=O)O/N=C/C(C)(C)S(C)=O` (stereo not given), which Potency is on record?
A: inactive

Q: For `O=C(O)C1C(C(=O)O)C2(Cl)C(Cl)=C(Cl)C1(Cl)C2(Cl)Cl` (stereo not given), which Potency is on record?
A: inactive

Q: With `CN(C)C(=O)Nc1cccc(C(F)(F)F)c1` as the molecule, how does the Potency read?
A: inactive

Q: Which Potency does the source give for `Oc1ccc(Cl)cc1` here?
A: inactive

Q: Which Potency does the source give for `CCOC(=O)CC(SP(=O)(OC)OC)C(=O)OCC` (stereo not given) here?
A: inactive

Q: With `CC(C)c1cccc(C(C)C)c1O` as the molecule, how does the Potency read?
A: inactive

Q: Which Potency does the source give for `CNCC(O)c1ccc(O)cc1` (stereo not given) here?
A: inactive

Q: With `Cc1ccc(N)cc1` as the molecule, how does the Potency read?
A: inactive

Q: For `OCc1ccco1`, which Potency is on record?
A: inactive

Q: Which Potency does the source give for `OC[C@@H](O)[C@H]1O[C@@H]2O[C@H](C(Cl)(Cl)Cl)O[C@@H]2[C@H]1O` here?
A: inactive

Q: For `O=P1(NCCCl)OCCCN1CCCl` (stereo not given), which Potency is on record?
A: inactive

Q: Which Potency does the source give for `O=[N+]([O-])c1ccc(Cl)c(Cl)c1` here?
A: inactive

Q: With `N#Cc1ccccn1` as the molecule, how does the Potency read?
A: inactive

Q: Which Potency does the source give for `CNc1cnn(-c2cccc(C(F)(F)F)c2)c(=O)c1Cl` here?
A: inactive

Q: With `CC(C)CCCCCCOC(=O)c1ccccc1C(=O)OCCCCCCC(C)C` as the molecule, how does the Potency read?
A: inactive

Q: With `CC12CC1(C)C(=O)N(c1cc(Cl)cc(Cl)c1)C2=O` (stereo not given) as the molecule, how does the Potency read?
A: inactive

Q: With `COP(=S)(OC)Oc1ccc(SC)c(C)c1` as the molecule, how does the Potency read?
A: inactive

test: qHTS assay for identifying genotoxic compounds that show differential cytotoxicity against isogenic chicken DT40 cell lines with known DNA damage response pathways - wild type cell line (AID 743012); settings: DT40 wild type chicken cells viability, CellTiter-Glo, 40 h; series mostly up to 68.4 µM; activity change, negative = cytotoxicity: at the top concentration; further: nearly all actives have a fitted effect of over 60% in size; further: potency means the concentration at half of the fitted maximal effect
Method in brief: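 Quantitative HTS on parental DT40 cells: 40 h compound treatment at 37 C/5% CO2, with viability then determined by CellTiter-Glo luminescence. Values serve as the DNA repair-proficient reference for differential cytotoxicity.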

Q: Which “activity change, negative = cytotoxicity” value does the source give for `CCSC(=O)N1CCCCCC1` here?
A: 19.1% (inactive)

Q: Which “activity change, negative = cytotoxicity” value does the source give for `CNC(=O)O/N=C(\SC)C(=O)N(C)C` here?
A: -0.0701% [at 95 µM] (inactive)

Q: Which Potency does the source give for `Cl/C=C/Cl` here?
A: inactive

Q: With `COC(C)(C)CCCC(C)C/C=C/C(C)=C/C(=O)OC(C)C` (stereo not given) as the molecule, how does the Potency read?
A: 29.8 µM (active) and inactive

Q: For `CC(=O)/C=C/c1ccccc1`, which Potency is on record?
A: inactive

Q: Which Potency does the source give for `C/C=C/c1ccc2c(c1)OCO2` here?
A: inactive

Q: Which Potency does the source give for `CNC(=O)O/N=C/C(C)(C)SC` here?
A: inactive

Q: For `ClC(Cl)c1ccccc1`, which “activity change, negative = cytotoxicity” value is on record?
A: -0.808% (inactive)

Q: With `CN1C(=O)CCS(=O)(=O)C1c1ccc(Cl)cc1` (stereo not given) as the molecule, how does the Potency read?
A: inactive

Q: With `Cc1cc(O)ccc1Cl` as the molecule, how does the Potency read?
A: inactive

Q: With `O=C(O)Cc1ccccc1` as the molecule, how does the Potency read?
A: inactive

Q: For `O=C(O)CCCc1ccc(N(CCCl)CCCl)cc1`, which Potency is on record?
A: 21.1 µM (active) and 770 nM (active)

Q: Which Potency does the source give for `Cc1ccccc1N` here?
A: inactive

Q: Which Potency does the source give for `CNC(=O)O/N=C/C(C)(C)S(C)=O` (stereo not given) here?
A: inactive

Q: For `O=C(O)C1C(C(=O)O)C2(Cl)C(Cl)=C(Cl)C1(Cl)C2(Cl)Cl` (stereo not given), which Potency is on record?
A: inactive

Q: With `CN(C)C(=O)Nc1cccc(C(F)(F)F)c1` as the molecule, how does the Potency read?
A: inactive

Q: Which Potency does the source give for `Oc1ccc(Cl)cc1` here?
A: inactive

Q: For `CCOC(=O)CC(SP(=O)(OC)OC)C(=O)OCC` (stereo not given), which Potency is on record?
A: inactive

Q: Which Potency does the source give for `CC(C)c1cccc(C(C)C)c1O` here?
A: inactive

Q: For `CNCC(O)c1ccc(O)cc1` (stereo not given), which Potency is on record?
A: inactive

Q: Which Potency does the source give for `Cc1ccc(N)cc1` here?
A: inactive

Q: For `OCc1ccco1`, which “activity change, negative = cytotoxicity” value is on record?
A: 2.5% [at 95 µM] (inactive)

Q: Which Potency does the source give for `OC[C@@H](O)[C@H]1O[C@@H]2O[C@H](C(Cl)(Cl)Cl)O[C@@H]2[C@H]1O` here?
A: inactive

Q: For `O=P1(NCCCl)OCCCN1CCCl` (stereo not given), which Potency is on record?
A: inactive

Q: With `O=[N+]([O-])c1ccc(Cl)c(Cl)c1` as the molecule, how does the Potency read?
A: inactive

Q: For `N#Cc1ccccn1`, which Potency is on record?
A: inactive

Q: For `CNc1cnn(-c2cccc(C(F)(F)F)c2)c(=O)c1Cl`, which “activity change, negative = cytotoxicity” value is on record?
A: 18.8% (inactive)

Q: With `CC(C)CCCCCCOC(=O)c1ccccc1C(=O)OCCCCCCC(C)C` as the molecule, how does the Potency read?
A: inactive

Q: Which “activity change, negative = cytotoxicity” value does the source give for `CC12CC1(C)C(=O)N(c1cc(Cl)cc(Cl)c1)C2=O` (stereo not given) here?
A: 2.16% (inactive)

Q: With `COP(=S)(OC)Oc1ccc(SC)c(C)c1` as the molecule, how does the Potency read?
A: 54.5 µM (active)

test: qHTS assay for identifying genotoxic compounds that show differential cytotoxicity against isogenic chicken DT40 cell lines with known DNA damage response pathways - Rev3 mutant cell line (AID 743014); settings: chicken DT40 Rev3-/- viability, CellTiter-Glo, 40 h; series mostly up to 68.4 µM; activity, negative = cytotoxicity: at the top concentration; further: nearly all actives have a fitted effect of over 55% in size; further: potency means the concentration at half of the fitted maximal effect

Q: With `CCSC(=O)N1CCCCCC1` as the molecule, how does the Potency read?
A: inactive

Q: With `CNC(=O)O/N=C(\SC)C(=O)N(C)C` as the molecule, how does the Potency read?
A: 61.1 µM (active)

Q: Which Potency does the source give for `Cl/C=C/Cl` here?
A: inactive

Q: With `COC(C)(C)CCCC(C)C/C=C/C(C)=C/C(=O)OC(C)C` (stereo not given) as the molecule, how does the “activity, negative = cytotoxicity” value read?
A: -24.6% (inactive)

Q: Which Potency does the source give for `CC(=O)/C=C/c1ccccc1` here?
A: inactive

Q: For `C/C=C/c1ccc2c(c1)OCO2`, which Potency is on record?
A: inactive

Q: For `CNC(=O)O/N=C/C(C)(C)SC`, which “activity, negative = cytotoxicity” value is on record?
A: 5.73% [at 95 µM] (inactive)

Q: With `ClC(Cl)c1ccccc1` as the molecule, how does the Potency read?
A: inactive

Q: Which Potency does the source give for `CN1C(=O)CCS(=O)(=O)C1c1ccc(Cl)cc1` (stereo not given) here?
A: inactive

Q: With `Cc1cc(O)ccc1Cl` as the molecule, how does the Potency read?
A: inactive

Q: With `O=C(O)Cc1ccccc1` as the molecule, how does the Potency read?
A: inactive

Q: With `O=C(O)CCCc1ccc(N(CCCl)CCCl)cc1` as the molecule, how does the Potency read?
A: 1.88 µM (active) and 2.18 µM (active) and 43.3 nM (active)

Q: With `Cc1ccccc1N` as the molecule, how does the Potency read?
A: inactive

Q: Which Potency does the source give for `CNC(=O)O/N=C/C(C)(C)S(C)=O` (stereo not given) here?
A: inactive

Q: For `O=C(O)C1C(C(=O)O)C2(Cl)C(Cl)=C(Cl)C1(Cl)C2(Cl)Cl` (stereo not given), which Potency is on record?
A: inactive

Q: For `CN(C)C(=O)Nc1cccc(C(F)(F)F)c1`, which “activity, negative = cytotoxicity” value is on record?
A: 11.9% [at 95 µM] (inactive)

Q: With `Oc1ccc(Cl)cc1` as the molecule, how does the Potency read?
A: inactive

Q: Which Potency does the source give for `CCOC(=O)CC(SP(=O)(OC)OC)C(=O)OCC` (stereo not given) here?
A: inactive

Q: For `CC(C)c1cccc(C(C)C)c1O`, which Potency is on record?
A: inactive

Q: For `CNCC(O)c1ccc(O)cc1` (stereo not given), which “activity, negative = cytotoxicity” value is on record?
A: 1.96% (inactive)

Q: For `Cc1ccc(N)cc1`, which Potency is on record?
A: inactive

Q: Which “activity, negative = cytotoxicity” value does the source give for `OCc1ccco1` here?
A: 10.4% [at 95 µM] (inactive)

Q: With `OC[C@@H](O)[C@H]1O[C@@H]2O[C@H](C(Cl)(Cl)Cl)O[C@@H]2[C@H]1O` as the molecule, how does the Potency read?
A: inactive

Q: For `O=P1(NCCCl)OCCCN1CCCl` (stereo not given), which Potency is on record?
A: inactive

Q: Which Potency does the source give for `O=[N+]([O-])c1ccc(Cl)c(Cl)c1` here?
A: inactive

Q: With `N#Cc1ccccn1` as the molecule, how does the Potency read?
A: inactive

Q: With `CNc1cnn(-c2cccc(C(F)(F)F)c2)c(=O)c1Cl` as the molecule, how does the Potency read?
A: inactive and 61.1 µM (active)

Q: Which Potency does the source give for `CC(C)CCCCCCOC(=O)c1ccccc1C(=O)OCCCCCCC(C)C` here?
A: inactive

Q: With `CC12CC1(C)C(=O)N(c1cc(Cl)cc(Cl)c1)C2=O` (stereo not given) as the molecule, how does the Potency read?
A: 24.3 µM (active)

Q: For `COP(=S)(OC)Oc1ccc(SC)c(C)c1`, which Potency is on record?
A: inactive
